Marburg entry inh: inhibitors of Marburg virus binding or cell entry; Marburg virus pseudotyped entry inhibition, cell reporter; Potency, µM (doses to about 37.8 µM), for the others: top-dose activity change, negative = inhibition, most hits filed as inhibitors; 1.8% of 300,000 active; calls by dose curve; tested in HEK293 cells; note: potency is the fitted concentration of half-maximal effect; % is set by controls: 0 for no effect and ±100 for the full control effect
CHX counter: affects cycloheximide protein synthesis inhibition readout, counter-screen | cell reporter, cycloheximide protein synthesis inhibition counterscreen | max response, % | 12% of 300,000 active | AID 2314; in the data active = max response mostly above about 13%, no sharp cut-off; inactive = mostly below about 14%; note: read at 38.3 µM for the half of the compounds with a filed dose; 0% is about no effect
Shiga inhibitor: inhibitors of Shiga toxin in Vero cells. Vero cells, Shiga toxin protein synthesis inhibition reporter. inhibition, % at 38.7 µM. 9.2% of 290,000 active. AID 2315; in the data active = inhibition mostly above about 28%, no sharp cut-off; inactive = mostly below about 43%; note: 0% is about no effect
LASV entry inh: Lassa virus entry inhibition; Lassa virus pseudotype entry inhibition, cell reporter; AID 540256; Potency, µM (series often up to 37.9 µM), for the others: top-dose activity change, negative = inhibition, actives largely listed as inhibitors; 1.2% of 300,000 active; calls by dose curve; tested in HEK293 cells; note: potency is the fitted concentration of half-maximal effect; % is set by controls: 0 for no effect and ±100 for the full control effect; nearly all actives have a fitted effect of over 50% in size
An asterisk follows results filed as active; ? = inconclusive; . = not tested or not shown; + = active, no number; [ ] = remark or other dose. This is a sample that favours compounds with a hit; in the whole collection about 12% have one here.

SMILES	Marburg entry inh	CHX counter	Shiga inhibitor	LASV entry inh
O=c1cc(N2CCOCC2)cnn1-c1ccccc1	17%	40*	73*	?
CCOc1ccc(Nc2cc(C)nc3ccc(C)cc23)cc1	?	.	.	11µM*
COc1ccc(NC(=O)c2oc3ccccc3c2NC(=O)Cc2coc3c(C)c(C)ccc23)cc1	-18%[46.1 µM]	.	.	-9%[46.1 µM]
COc1ccccc1CCNC(=O)c1nc(-c2cccs2)no1	?	29*	67*	0%[46.1 µM]
COc1ccc(Nc2nc(N)nc(CSc3nccc(C)n3)n2)cc1	?	16*	76*	-11%
Nc1nc(-c2ccccc2)[nH]c(=O)c1N	?	26*	30*	5%
CC(=O)N1CCN(c2ccc(NC(=O)c3ccc([N+](=O)[O-])cc3Cl)cc2)CC1	?	-2	-15	27%[46.1 µM]
Cc1cc(NC(=O)COc2cccc(Oc3ccccc3)c2)no1	-26%	-3	-5	-15%
CC(NC(=O)CCNS(=O)(=O)c1cccc2nonc12)c1ccccc1 (centres undefined)	-1%[46.1 µM]	-5	-7	5%
CC1=C(C(=O)Nc2ccc(Cl)cc2)C(c2ccncc2)C(C#N)=C(SCC(N)=O)N1 (centres undefined)	-22%	-3	-10	14%
Clc1cc2c(nn1)Nc1ccccc1S2	.	11*	39	.
CSc1ccc2c(c1)C(N1CCN(C)CC1)Cc1ccccc1S2 (centres undefined)	6.3µM*	-4	-4	18µM*
CN1CCCC(C(=O)c2ccc(-c3ccccc3)cc2)C1 (centres undefined)	.	23*	34*	.
COc1ccccc1CNC(=O)c1oc2c(c1C)-c1nn(Cc3ccc(Cl)cc3)cc1CC2	.	.	.	1%[46.1 µM]
Cc1cc(C)n(CC(=O)N/N=C/c2ccc3c(c2)OCO3)n1	?	1	12	5%
Cc1ccc(NC(=O)c2cc3nc(-c4ccc5c(c4)OCO5)cc(C(F)(F)F)n3n2)cc1Cl	-13%[46.1 µM]	.	.	-12%[46.1 µM]
O=C(CSc1nc2ccccc2s1)NCCCN1CCOCC1	14%	-1	-10	12%
CC(C)Oc1ccc(C(=O)Nc2cccc3cccnc23)cc1	10%	27*	59*	-3%
CC(=O)N/C(=C\c1ccc(F)cc1)C(=O)OCc1ccccc1	?	-3	-3	2%
O=C(O)c1ccccc1-c1ccccc1C(=O)Nc1nc2ccccc2s1	13%	4	6	3%
O=C(Nc1cccc2cccnc12)c1ccc(Br)o1	-4%	26*	18	1%
CC(Oc1ccccc1)C(=O)Nc1nc2ccc(S(N)(=O)=O)cc2s1 (centres undefined)	.	.	.	1%[46.1 µM]
O=C(CSc1nnc(Cn2nnc3ccccc32)o1)Nc1cccc(Cl)c1	29%	-3	-7	-5%
CCNC(=S)Nc1ccc(N(c2ccccc2)C(C)C)cc1	-9%	17*	57*	-11%
C/C(=N\NC(=O)c1ccccc1F)c1ccc(C#N)cc1	.	38*	129*	.
SMILES	Marburg entry inh	CHX counter	Shiga inhibitor	LASV entry inh
Cc1ccccc1NC(=O)Nc1nc2ccc(S(C)(=O)=O)cc2s1	1%	14	+	-3%
O=C(CNC(=O)c1ccco1)Nc1ccc(Br)cc1	.	45*	61*	.
CNC[C@H](O)c1ccc(O)c(O)c1	4%	5	-7	-1%
COc1ccc(C2c3[nH]c4ccccc4c3CCN2Cc2cccn2-c2ncccn2)cc1C (centres undefined)	7.1µM*	5	7	?
COC(=O)c1ccc(N2CCC(C)CC2)c(N)c1	?	38*	45	-5%
CCc1sc(C(=O)Nc2cccc(C(C)=O)c2)cc1C	-22%	28*	16	5%
COc1ccc(S(=O)(=O)N2CCOCC2)cc1NC(=O)CN1CCC(Cc2ccccc2)CC1	?	-3	-13	10µM*
CC(=O)c1cccc(NC(=O)c2nc(-c3ccc(C)cc3)n3c2CCCCC3)c1	.	.	.	-8%[46.1 µM]
Cc1cc(C)cc(-n2c(C)cc(/C=N/NC(=O)c3ccncc3)c2C)c1	3%[46.1 µM]	7	18	-11%[46.1 µM]
CC(C)OCCCn1c(SCC(=O)Nc2ccc(F)cc2)nc2c(sc3ccccc32)c1=O	.	.	.	21%[46.1 µM]
COc1ccc(C(=O)NC(=S)Nc2ccc(CN3CCOCC3)cc2)cc1Br	.	-1	-5	.
CNc1oc(/C=C/c2ccccc2)nc1C#N	?	78*	122*	?
O=C(N/N=C/c1ccc(Br)s1)c1cccs1	1%[46.1 µM]	48*	80*	-20%[46.1 µM]
COC(=O)C1C(=O)c2c([nH]c(C(=O)OCCOC(C)C)c2C)CC1C (centres undefined)	?	16*	35	-8%
O=C(Nc1sc2c(c1C(=O)O)CCC2)c1ccccc1	7.3µM*	41*	143*	?
O=C(CN1C(=O)c2ccccc2C1=O)Nc1ccc(-c2nc3ccccc3o2)cc1	-3%	11	14	0%
COc1ccc(C(=O)Oc2ccc3c(c2)OCO3)cc1OC	?	30*	75*	25%

High-throughput results deposited in PubChem by National Center for Advancing Translational Sciences (NCATS).
